Drawing on PubChem BioAssay (EPA / NIEHS), this text covers AC50 and outcome for 13 molecules.

Where “and” joins values, the source holds several entries; their conditions need not be identical. Equal entries are not always repeated. Inconclusive results are not listed. Some compounds were tested as several samples or in several runs, with calls that do not always agree. Calls of active or inactive are those of the source. Rule for the calls, unless noted: active = hit-call score of the fitted dose curve at least 0.9, where 1 is the maximum; inconclusive = response in the unintended direction; inactive = score below 0.9.

The test system of assay [1] is Thyroperoxidase (TPO), gene 54314. Kind of assay: CCTE_Simmons_AUR_rTPO: CCTE's Amplex UltraRed Assay for Thyroperoxidase (TPO) Inhibition, Simmons Lab (AID 2283662).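 For AC50: potency for loss of signal meaning inhibition of peroxidase activity.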 The method in brief: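 Rat thyroid microsomal TPO + 25 uM AUR in 200 mM K phosphate; cpd 5 nM–87.5 uM [final], 8 conc, 0.5% DMSO; 300 uM H2O2 starts rxn; 37C dark 30 min; endpoint FI 544/590 nm; n=3.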

The nature of assay [2]: CCTE_Simmons_CellTiterGLO_HEK293T: Viability Assessment in CCTE's Assays for Thyroperoxidase (TPO) Inhibition, Simmons Lab (AID 2283665).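 For AC50: cells exposed to compound for 24 h before readout; actives reduce ATP signal below DMSO vehicle meaning cytotoxicity.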 The method in brief: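 Luminescent ATP readout (CellTiter-Glo, 20 min at room temperature) after 24 hr exposure of HEK293T cells to 5 nM–87.5 uM final compound; signal loss relative to DMSO vehicle indicated cytotoxicity; dichlone titrated as positive control.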
(In general: Cellular ATP, detected with luciferase, serves as a proxy for viable cell number.)

A short description of assay [3]: Tanguay_ZF_120hpf_TR_legacy: (Legacy) Oregon State University Tanguay Lab 120 Hour Post-fertilization zebrafish Assay for Touch Response (AID 2283667). The method in brief:
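Readout is presence or absence of touch response in 120 hpf zebrafish larvae, assessed by brightfield observation after continuous static exposure at 28C. Final vehicle was 0.64% (vol/vol) DMSO.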

Assay [4] is described as follows: CCTE_Padilla_ZF_144hpf_TERATOSCORE: (Legacy) CCTE's 144 Hour Post-fertilization zebrafish Assay Teratoscore, Padilla Lab (AID 2283679; active = hit-call score of the fitted dose curve at least 0.9, where 1 is the maximum; inactive = score below 0.9;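 for AC50: zebrafish embryos with chorions exposed by immersion from 6-8 hpf to 5 dpf with daily renewal; teratogenicity score from eye scoring of death hatching and malformations at 144 hpf; higher score means more developmental defects relative to DMSO baseline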). The method in brief:
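Larvae scored by eye at 144 hpf for death, hatching and malformations after a day in clean Hanks'. Before that, daily-renewed exposure at 80 uM (0.4% DMSO, 26C) from roughly 6-8 hpf through 5 dpf, 4 embryos per chemical.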

Assay [5] in a line: STM_H9_OrnithineISnorm_perc: Stemina devTOX quickPredict H9 human embryonic stem cell (hESC)-based Assay for Ornithine (ORN) Metabolite Biomarker, Normalized (AID 2283712; active = hit-call score of the fitted dose curve at least 0.9, where 1 is the maximum; inactive = score below 0.9;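 note: ornithine released into spent medium during last day measured by mass spectrometry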). The gist of the method:
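UPLC-HRMS readout: endogenous ornithine EIC area / 13C-ORN internal standard, then % of 0.1% DMSO median. H9 hESCs (pluripotent), 72h exposure, re-dosed with fresh media q24h; last 24-h spent media, deproteinized in 40% acetonitrile.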

A short description of assay [6]: STM_H9_CystineISnorm_perc: Stemina devTOX quickPredict H9 human embryonic stem cell (hESC)-based Assay for Cystine (CYSS) Metabolite Biomarker, Normalized (AID 2283713; active = hit-call score of the fitted dose curve at least 0.9, where 1 is the maximum; inactive = score below 0.9). The method in brief: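 UPLC-HRMS read-out: endogenous cystine peak area in spent medium, normalized to isotope-labeled internal standard and to median of 0.1% DMSO controls. Pluripotent H9 cells, 72h exposure, daily medium/compound replenishment; medium from last 24h sampled.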

Assay [7] can be described thus: STM_H9_OrnCyssISnorm_ratio: Stemina devTOX quickPredict H9 human embryonic stem cell (hESC)-based Assay for Ornithine (ORN):Cystine (CYSS) Ratio (AID 2283714). The gist of the method: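 H9 hESC, 72h, q24h re-dose; last-day media → acetonitrile deproteinization → UPLC-HRMS. ORN:CYSS ratio from isotope-normalized EIC areas, vs 0.1% DMSO; MTX references on each plate.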

The nature of assay [8]: Tanguay_ZF_120hpf_ActivityScore_legacy: (Legacy) Oregon State University Tanguay Lab 120 Hour Post-fertilization zebrafish Assay Score for Activity (AID 2283742).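 For AC50: dechorionated Tropical 5D wild-type zebrafish embryos held singly per well; static exposure from 6 hpf until 120 hpf at 28 °C.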 The method in brief: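 In this whole-embryo screen, dechorionated zebrafish were exposed from 6 hpf until 120 hpf at 28C under a 0.64% DMSO vehicle. Developmental malformations and death were recorded by brightfield microscopy as binary endpoints.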

Read-out in assay [9]: matrix metalloproteinase-1 (MMP1), MMP1 (gene 4312)
Kind of assay: LTEA_HepaRG_MMP1: Life Technologies and Expression Analysis (LTEA) Assay for matrix metalloproteinase-1 (MMP1) using HepaRG (AID 2283658; active = hit-call score of the fitted dose curve at least 0.9, where 1 is the maximum; inactive = score below 0.9). The conditions noted are these: mRNA level, 48 h; actives raise or lower the signal. The method in brief: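 HepaRG, ~100,000 cells/well, 48 h pre-culture; serum-free induction medium; test chemical 8 conc (max 100 uM, half-log), duplicate, 48 h; 0.5% DMSO; qRT-PCR MMP1, housekeeping-normalized; gain/loss fit vs DMSO.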

Read-out in assay [10]: Cytochrome P450 (CYP24A1_1), CYP24A1 (gene 1591)
The assay is described as follows: LTEA_HepaRG_CYP24A1_1: Life Technologies and Expression Analysis (LTEA) Assay for Cytochrome P450 (CYP24A1_1) using HepaRG (AID 2283671; active = hit-call score of the fitted dose curve at least 0.9, where 1 is the maximum; inactive = score below 0.9). Conditions: mRNA level, 48 h; actives raise or lower the signal. The method in brief: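 Cultures of human HepaRG were treated in duplicate for 48 h (0.5% DMSO vehicle, highest dose 100 uM). CYP24A1 mRNA by qRT-PCR, normalized to ACTB, GAPDH, POLR2A.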

The nature of assay [11]: CEETOX_H295R_MTT_cell_viability: Viability Assessment in the CeeTox HT-H295R MTT Assay (AID 2283718; active = hit-call score of the fitted dose curve at least 0.9, where 1 is the maximum; inactive = score below 0.9;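 for AC50: curve fitted both ways so AC50 may mark viability loss or gain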). The gist of the method: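 H295R cells prestimulated 48 h with 10 uM forskolin, then exposed 48 h to test chemical (0.1% DMSO final). Viability by MTT (0.5 mg/ml, 4 h, 37 C), absorbance 570/650 nm; percent change versus DMSO, bidirectional fit.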
The subject of assay [12] is Thyroperoxidase (TPO), gene 445522. Kind of assay: CCTE_Simmons_GUA_TPO: CCTE's Guaiacol Assay for Thyroperoxidase (TPO) Inhibition, Simmons Lab (AID 2283750). The method in brief:
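Porcine thyroid microsomes (25 ug) in 200mM potassium phosphate, preincubated 30 s at 37C with compound (8 concentrations, 5 nM–87.5 uM) and 35mM guaiacol; 1mM H2O2 starts reaction. Absorbance change at 450nm over first 80 s; loss of signal versus DMSO, three replicates.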

A short description of assay [13]: ArunA_CellTiter_hNC: Viability Assessment in the ArunA Biomedical's Oris Neural Crest (hNC) Cell Migration Assay (AID 2283752). The method in brief:
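hNC cells (H9 ESC-derived), 60,000/well, Matrigel, LIF + bFGF medium; 16 h 37C attachment; 72 h compound in test medium; CellTiter Aqueous One read-out; loss-of-signal vs DMSO baseline.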

Assay [14] in a line: ArunA_CellTiter_hNP: Viability Assessment in the ArunA Biomedical's Oris Neural Crest (hNC) Cell Migration Assay (AID 2283753). The gist of the method: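 Viability read with CellTiter 96 Aqueous One after 72 h chemical exposure of human hNP1 neuroprogenitors, which were plated on Matrigel in LIF/bFGF medium 16 h beforehand. Endpoint fitted in positive direction relative to DMSO.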

The nature of assay [15]: ArunA_Migration_hNP: ArunA Biomedical's Oris Neuroprogenitor (hNP) Cell Migration Assay (AID 2283754). The method in brief:
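Readout is calcein-AM fluorescence (ex494/em517) of cells migrating into the detection zone, relative to DMSO. hNP1 cells (H9-derived) grown on Matrigel behind stoppers 16 h, then stoppers pulled and chemical applied 72 h; cytochalasin D as control.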

The nature of assay [16]: ArunA_Migration_hNC: ArunA Biomedical's Oris Neural Crest (hNC) Cell Migration Assay (AID 2283755). The method in brief:
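Calcein-AM fluorescence (ex494 nm/em 517 nm) in the stopper-defined detection zone quantifies migration of hNC cells after 72 h chemical exposure; 60,000 cells/well plated on Matrigel with LIF and bFGF, 16 h pre-incubation. DMSO baseline.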

The nature of assay [17]: ArunA_NOG_NucleusCount: ArunA Biomedical's Neurite Outgrowth (NOG) Assay for Nucleus Count (AID 2283756). The gist of the method: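 Viable neuron count, from Hoechst nuclei passing size and intensity gates, imaged at 20x on differentiated H9-derived human neurons. Exposure lasted 48 h from seeding; activity was scored relative to DMSO.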
A short description of assay [18]: ArunA_NOG_NeuriteLength: ArunA Biomedical's Neurite Outgrowth (NOG) Assay for Neurite Length (AID 2283757). The method in brief:
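Total neurite length per neuron, from traced βIII-tubulin-labelled processes longer than 10 um on viable Hoechst-gated cells, was scored as decrease from DMSO. Cells were hESC (H9)-derived neurons given 48 h chemical exposure immediately after seeding.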

Assay [19] in a line: ArunA_NOG_NeuritesPerNeuron: ArunA Biomedical's Neurite Outgrowth (NOG) Assay for Neurites Per Neuron (AID 2283758). The gist of the method:
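Differentiated human H9-derived neurons exposed to chemicals for 48 h from seeding, then stained with Hoechst and βIII-tubulin/DyLight 488. Automated imaging counted neurites (processes >10 um) per valid neuron; loss of signal versus DMSO scored.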

Assay [20] can be described thus: ArunA_NOG_BranchPointsPerNeurite: ArunA Biomedical's Neurite Outgrowth (NOG) Assay for Branch Points Per Neurite (AID 2283759). The gist of the method:
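Automated image analysis traced neurites (processes >10 um) from valid cell bodies after Hoechst and βIII-tubulin staining. hNN cells from H9 embryonic stem cells, 48 h exposure. Fitted bidirectionally against DMSO.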

`COC(=O)Nc1nc2ccccc2[nH]1`: the AC50 is 24.5 µM (active) in assay [1]; 1.41 µM (active) in [2]; 2.61 µM (active) in assay [4]; 10 µM (active) in assay [6]; 6.5 µM (active) in assay [7]. The molecule was classed as inactive in assay [3], in [5] and in assay [8].

Turning to `CN(C)C(=O)Nc1ccc(Cl)cc1`, the outcome in assay [9], in [2], in assay [3], in assay [10], in assay [5] and in assay [6] was inactive. In addition, the outcome in [7] and in [8] was inactive. Besides, in assay [1], the AC50 is 21.7 µM (active).

With `Nc1ccc(Oc2ccc(N)cc2)cc1`, the AC50 in assay [1] was 0.831 µM (active); in assay [5], 59.5 µM (active); in assay [7], 50.2 µM (active); in assay [12], 366 nM (active). The call in [2], in [3], in assay [6], in assay [11] and in assay [8] was inactive.

Consider `Cc1ccc(N)cc1`, for which the AC50 was 0.0844 µM (active) in [1], 61.2 µM (active) in assay [5], 23.1 µM (active) in [6] and 30.4 µM (active) in assay [7]. Moreover, the result in assay [2], in assay [3] and in assay [8] was inactive.

For the molecule `Nc1ccc(N=Nc2ccccc2)cc1`, the values for the AC50 in assay [1], in [2] and in assay [4] were 2.53 µM (active), 40.2 µM (active) and 33.9 µM (active), respectively. Besides, the result in assay [3], in assay [11] and in [8] was inactive.

With `Cc1cccc(N)c1N`, the AC50 is 2.35 µM (active) in [1]; 4.54 µM (active) in [2]; 57 µM (active) in assay [4]; 76.4 µM (active) in assay [5]; 79 µM (active) in [6]; 74.5 µM (active) in assay [7]. The AC50 in assay [11] was 1.07 µM (active); in [8] it was 44.5 µM (active). Also, the molecule was called inactive in [3].

Take `CC(C)COC(=O)c1ccccc1C(=O)OCC(C)C`: the outcome in assay [9], in assay [3], in assay [10], in [11] and in assay [8] was inactive. The AC50 in assay [4] is 2.53 µM (active); in [5], 76.1 µM (active); in [6], 33 µM (active); in assay [7], 35.3 µM (active).

`Cc1cc(N=Nc2ccccc2C)ccc1N`: the AC50 in assay [1] was 9.17 µM (active); in assay [2] it was 18.9 µM (active); in [3], 29.8 µM (active); in [4] it was 7.92 µM (active); in assay [8] it was 33.3 µM (active). Also, the result in [11] was inactive.

With `CO[C@@H]1[C@H](OC(=O)NC(=O)CCl)CC[C@]2(CO2)[C@H]1[C@@]1(C)O[C@@H]1CC=C(C)C`, the outcome in assay [9], in assay [1], in assay [2], in assay [3], in [10] and in assay [4] was inactive. The molecule was called inactive in assay [8], in assay [14], in assay [15], in [17], in [18] and in assay [19]. Moreover, the molecule was called inactive in assay [20]. Also, the AC50 was 0.0844 µM (active) in [5]; 0.039 µM (active) in [6]; 0.0656 µM (active) in [7]; 1.63 nM (active) and 120 nM (active) in [13]; 6.08 nM (active) in assay [14]; 22.8 nM (active) and 5 µM (active) in assay [16].

For `Nc1ccc(Cl)cc1N`, the AC50 is 50 µM (active) in [9]; 13.1 µM (active) in assay [1]; 30.8 µM (active) in [10]; 15 µM (active) in [4]; 44.8 µM (active) in [8]. The molecule was classed as inactive in [2], in [3] and in assay [11].

As for `Nc1cc(Cl)cc(C(=O)O)c1Cl`, the AC50 in [1] is 24.2 µM (active). Further, the molecule was called inactive in assay [2], in assay [3], in assay [4] and in assay [8].

Turning to `CCN(CC)CCO`, the molecule was called inactive in assay [9], in assay [3], in [10] and in [8].

On to `COC(=O)c1ccccc1N`, for which the outcome in assay [1], in assay [2], in [3], in [4] and in assay [8] was inactive.

As usually defined, the AC50 is the midpoint of the concentration-response curve, whichever way the signal moves.
